Assay outcomes from PubChem.
This is a sample that favours compounds with a hit; in the whole collection about 3.1% have one here.
pS6 MEF inh = mTORC1 pathway inhibition measured by phospho-rpS6. Tsc2-/- p53-/- MEF, phospho-rpS6 immunofluorescence/PI, 24 h. Potency, µM (series often up to 38.3 µM), actives largely listed as inhibitors. 44,000 tested, 0.78% active; note: nearly all actives have a fitted effect of over 50% in size
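Read-out: phospho-S6 Alexa-488 intensity over PI intensity per well, scored as % active cells using thresholds from rapamycin (7.5 nM) and DMSO controls. Tsc2-/-, p53-/- MEFs exposed to compound for 24 h; PI cell count recorded as viability.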
S16 viability = cytotoxicity in S16 Pmp22-F2sN Schwann cells | S16 Pmp22-F2sN Schwann cells viability, CellTiter-Glo, 24 h | Potency, µM (titrated, usually from 57.5 µM), actives largely listed as cytotoxic | 43,000 tested, 0.48% active | AID 1508642; note: nearly all actives have a fitted effect of over 65% in size
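CellTiter-Glo counter-screen, qHTS, 1536-well. Cells: S16(c9) Pmp22-F2sN, 500-1,000/well in DMEM + 10% FBS. Cpd 23 nL pin transfer, 24 h, 37C/5% CO2. Read: luminescence, CCD imager.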
PMP22 txn prim = PMP22 gene transcription modulation | Potency, µM (doses to about 57.5 µM), usual class: inhibitors | 43,000 tested, 2% active | S16 Pmp22-F2sN Schwann cells (luciferase reporters placed in the Pmp22 gene), FLuc/NLuc coincidence luminescence, 24 h; active = clear falling dose curves in both reporters; inconclusive = both reporters move, but less clearly or upward; inactive = either reporter flat; the % is the NLuc reporter signal
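Reporter cells (S16 Pmp22-F2sN, 500–1,000 per well) exposed to compounds for 24 h, 37C, 5% CO2; lysis with FLuc read after 10 min, then Stop&Glo and NLuc read after 10 min.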
p53null 32C kill = kills p53 null cells at the permissive temperature; H1299-neo p53 null cells, ATP luminescence, 24 h, 32C; Potency, µM (top dose mostly 46.1 µM), hits mostly cytotoxic; 55,000 tested, 0.62% active; AID 903; note: nearly all actives have a fitted effect of over 55% in size
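H1299-neo, 600 cells/well; overnight 37C; cpd up to 46 uM, 24 h at 32C; ATPlite luminescence after 20 min RT; normalized to DMSO (0%) and tamoxifen 100 uM (100% kill); Hill-fit AC50.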
p53null 39C tox = kills p53 null cells at the nonpermissive temperature; H1299 p53-null (neo) cells, 39C, ATPlite viability, 24 h; Potency, µM (highest dose often 46.1 µM), most hits filed as cytotoxic; 55,000 tested, 0.97% active; AID 904; note: nearly all actives have a fitted effect of over 50% in size
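ATP-luminescence viability readout (ATPlite, 20 min RT) after 24 hr compound treatment at 39C of H1299-neo or H1299-p53A138V cells; titration up to 46 uM; normalized to DMSO and 100 uM tamoxifen; Hill-fit AC50.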
OvCa metastasis = inhibitors of ovarian cancer cell adhesion and invasion in omental model; SKOV3ip1-GFP adhesion/invasion on 3D omental model, fluorescence; Potency, µM (top dose mostly 45.8 µM), hits mostly inhibitors; 46,000 tested, 0.1% active; note: nearly all actives have a fitted effect of over 65% in size
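Primary human omental fibroblast/mesothelial 3D culture pre-formed 48 h. SKOV3ip1-GFP cells added with compounds (0.36-46 umol/L), incubated 2 h RT/16 h 37 C, fixed; GFP cells quantified at 488/509 nm.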
NLuc sat counter = inhibits NanoLuc at saturating substrate, PMP22 counter-screen; shares compounds with PMP22 txn prim; Secreted NLuc enzyme (filtered S16 cell medium), Nano-Glo luminescence; Potency, µM (doses to about 57.5 µM), hits mostly inhibitors; 690 tested, 4% active
NLuc Km ctr = counter-screen for PMP22 expression modulators: NanoLuc inhibition at Km. shares compounds with PMP22 txn prim. Potency, µM (titrated, usually from 57.5 µM), usual class: inhibitors. 690 tested, 5% active. secreted NLuc enzyme, coelenterazine luminescence, Km conditions
FLuc counter = inhibits firefly luciferase, PMP22 counter-screen | purified P. pyralis FLuc, luminescence, 10 min | shares compounds with PMP22 txn prim | 690 tested, under 10 active | Potency, µM (titrated, usually from 57.5 µM), usual class: inhibitors
Target sequence (P08659 whole entry, looked up): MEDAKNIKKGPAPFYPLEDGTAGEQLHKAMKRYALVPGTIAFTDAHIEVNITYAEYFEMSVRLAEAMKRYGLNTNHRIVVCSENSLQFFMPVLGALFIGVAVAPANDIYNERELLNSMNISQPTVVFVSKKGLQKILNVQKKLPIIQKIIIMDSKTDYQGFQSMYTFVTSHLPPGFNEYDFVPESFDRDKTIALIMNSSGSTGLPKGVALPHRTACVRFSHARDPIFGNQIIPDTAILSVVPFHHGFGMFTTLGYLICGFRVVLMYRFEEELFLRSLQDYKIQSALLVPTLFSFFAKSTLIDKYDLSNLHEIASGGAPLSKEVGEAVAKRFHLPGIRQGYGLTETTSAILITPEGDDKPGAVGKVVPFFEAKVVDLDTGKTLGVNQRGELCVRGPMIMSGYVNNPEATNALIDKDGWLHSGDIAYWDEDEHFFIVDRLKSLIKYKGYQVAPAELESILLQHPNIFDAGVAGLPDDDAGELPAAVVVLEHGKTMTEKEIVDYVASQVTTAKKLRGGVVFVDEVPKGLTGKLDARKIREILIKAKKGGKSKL
S16 viab conf = S16 Schwann cell cytotoxicity, confirmatory | Potency, µM (series often up to 57.5 µM), actives largely listed as cytotoxic | 690 tested, 7% active | S16 Schwann cells viability, CellTiter-Glo ATP luminescence, 24 h | shares compounds with PMP22 txn prim | AID 1508641
PMP22 txn cnf = PMP22 transcription modulation, confirmatory; shares compounds with PMP22 txn prim; S16 Schwann cells Pmp22-F2sN, dual luciferase, 24 h; Potency, µM (series often up to 57.5 µM), hits mostly inhibitors; 690 tested, 22% active; active = clear falling dose curves in both reporters; inconclusive = both reporters move, but less clearly or upward; inactive = either reporter flat; the % is the FLuc reporter signal
Each line names hits and unclear results; the compound was inactive in the other large screens (follow-up assays come after a bar, where shown). Unless noted, calls come from the whole dose curve; as a rule, active = well fitted curve in the direction sought with a large enough effect; inconclusive = small, poorly fitted or top-dose-only effect, or another doubt; inactive = no such curve, though single readings can be large; an effect the other way counts as inactive or inconclusive.

CC1=C(C(=O)OCC2CCCCC2)C(c2ccc(Cl)cc2Cl)CC(=O)N1 (stereo not given)	PMP22 txn prim inconclusive
CCc1ccc(-c2nc(CN3CCC(C(=O)NCCc4ccc(Cl)cc4)CC3)c(C)o2)cc1	PMP22 txn prim 16µM | NLuc sat counter inactive | NLuc Km ctr inactive | FLuc counter inactive | S16 viab conf inconclusive | PMP22 txn cnf inconclusive
CCCN1CCN(CCCNC(=O)Cn2c(-c3cccs3)cc3cc(Cl)ccc32)CC1	S16 viability inconclusive, PMP22 txn prim 11µM, OvCa metastasis inconclusive | NLuc sat counter inactive | NLuc Km ctr inactive | FLuc counter inactive | S16 viab conf inconclusive | PMP22 txn cnf inconclusive
O=C(NCCCN1CCN(c2ccc(F)cc2)CC1)Nc1ccc(Cl)cc1	pS6 MEF inh inconclusive, S16 viability inconclusive, PMP22 txn prim inconclusive, p53null 39C tox inconclusive
Cc1cc(-c2ccc(C)c(S(=O)(=O)N3CCN(c4cccc(C(F)(F)F)c4)CC3)c2)on1	none
Cc1ccc(C)c(NC(=O)Cn2c(=O)n(Cc3ccco3)c(=O)c3oc4ccccc4c32)c1	PMP22 txn prim 12µM | NLuc sat counter inactive | NLuc Km ctr inactive | FLuc counter inactive | S16 viab conf inactive | PMP22 txn cnf inconclusive
CN[C@@H]1CN(c2ccc3c(=O)c(C(=O)O)cn(-c4nccs4)c3n2)C[C@@H]1OC	none (no result: pS6 MEF inh, S16 viability, PMP22 txn prim, p53null 32C kill, p53null 39C tox)
COc1ccccc1N1CCN(C(=O)CSc2nc(-c3ccc(C(C)C)cc3)no2)CC1	PMP22 txn prim inconclusive, p53null 32C kill inconclusive, p53null 39C tox inconclusive
COc1cc2nc(SCC(=O)Nc3cccc(C)c3)n3nc(CCn4c(C)nc5ccccc54)nc3c2cc1OC	S16 viability inconclusive, PMP22 txn prim inconclusive
CCOc1ccc(-c2cn3nc(CC(C)C)sc3n2)cc1	p53null 32C kill inconclusive, p53null 39C tox inconclusive
CS(=O)(=O)c1ncc(Cl)c(C(=O)Nc2c(C(=O)Nc3ccccc3)oc3ccccc23)n1	S16 viability inconclusive, PMP22 txn prim inconclusive
CCSc1ncc(Cl)c(C(=O)Nc2c(C(=O)Nc3cccc(C)c3)oc3ccccc23)n1	none
COCCNc1nc2c(S(=O)(=O)c3ccc(C)c(C)c3)nnn2c2ccc(Cl)cc12	none
Cc1cccc(CNC(=O)C2CCN(S(=O)(=O)c3ccc4c(c3)CCCN4C(=O)C3CCC3)CC2)c1	PMP22 txn prim inconclusive
COc1cccc(NC(=O)Nc2cc(-c3cn4cccnc4n3)ccc2C)c1	PMP22 txn prim inconclusive, p53null 39C tox inconclusive
CCOc1ccccc1NC(=O)CSc1nc2c(oc3ccccc32)c(=O)n1Cc1ccco1	S16 viability inconclusive, PMP22 txn prim 11µM | NLuc sat counter inactive | NLuc Km ctr inactive | FLuc counter inactive | S16 viab conf inactive | PMP22 txn cnf inactive
CC1=Nc2cc(C(=O)NCCc3ccccc3)ccc2Sc2c(C)ccc(C)c21	PMP22 txn prim 2.7µM, p53null 39C tox inconclusive | NLuc sat counter inactive | NLuc Km ctr inactive | FLuc counter inactive | S16 viab conf inconclusive | PMP22 txn cnf inconclusive
CCCNC(=O)c1ccc2c(c1)N=C(C)c1c(C)ccc(C)c1S2	pS6 MEF inh inconclusive, PMP22 txn prim 0.39µM, p53null 39C tox inconclusive | NLuc sat counter inactive | NLuc Km ctr inconclusive | FLuc counter inactive | S16 viab conf inactive | PMP22 txn cnf inconclusive
COc1ccc(CNC(=O)c2ccc3c(c2)N=C(C)c2c(C)ccc(C)c2S3)cc1	PMP22 txn prim inconclusive
O=C(NCCCN1CCN(c2ccccc2F)CC1)C1COc2ccccc2C1 (stereo not given)	none
CCOC(=O)c1c(-c2ccccc2)oc2ccc(NS(=O)(=O)c3ccc(OC)cc3)cc12	pS6 MEF inh inconclusive, S16 viability inconclusive, OvCa metastasis inconclusive
Cc1cccc(NC(=O)C2CCCN(c3nnc(-n4c(C)ccc4C)s3)C2)c1C (stereo not given)	PMP22 txn prim 16µM | NLuc sat counter inconclusive | NLuc Km ctr inactive | FLuc counter inactive | S16 viab conf inactive | PMP22 txn cnf inconclusive
CCCCc1nn2c(=O)cc(COC(=O)c3cccc(NC(=O)c4cccc(C)c4)c3)nc2s1	PMP22 txn prim inconclusive
CCCCCOc1ccc(/C=C/C(=O)Nc2sc(C)c(C)c2C(=O)OCC)cc1OC	PMP22 txn prim 7.1µM | NLuc sat counter inactive | NLuc Km ctr inactive | FLuc counter inactive | S16 viab conf inactive | PMP22 txn cnf inactive
CCCc1oc2ccc(NS(=O)(=O)c3ccc(OC)cc3)cc2c1C(=O)OCC	pS6 MEF inh 4.1µM, PMP22 txn prim 13µM, p53null 39C tox inconclusive | NLuc sat counter inactive | NLuc Km ctr inconclusive | FLuc counter inactive | S16 viab conf inactive | PMP22 txn cnf inactive
CC1CCN(C(=O)CSc2nnc(NC(=O)Nc3ccccc3)s2)CC1	PMP22 txn prim 19µM | NLuc sat counter inconclusive | NLuc Km ctr inconclusive | FLuc counter inconclusive | S16 viab conf inconclusive | PMP22 txn cnf inactive
Cc1ccc(C)n1-c1nnc(N2CCCC(C(=O)Nc3ccccc3Br)C2)s1 (stereo not given)	PMP22 txn prim 17µM | NLuc sat counter inactive | NLuc Km ctr inconclusive | FLuc counter inactive | S16 viab conf inactive | PMP22 txn cnf inactive
CCc1ccc(-c2nc(CN3CCC(C(=O)NCCc4ccc(C)cc4)CC3)c(C)o2)cc1	PMP22 txn prim inconclusive
CCCOc1ccc(CN2C(=O)C(=O)c3cccc(C)c32)cc1	pS6 MEF inh inconclusive, PMP22 txn prim 11µM, p53null 39C tox inconclusive, OvCa metastasis inconclusive | NLuc sat counter inconclusive | NLuc Km ctr inconclusive | FLuc counter inactive | S16 viab conf inconclusive | PMP22 txn cnf inconclusive
COc1cc(NS(=O)(=O)c2ccc3[nH]c4c(c3c2)CCCC4)cc(OC)c1OC	pS6 MEF inh inconclusive, PMP22 txn prim 12µM, p53null 39C tox inconclusive | NLuc sat counter inactive | NLuc Km ctr inconclusive | FLuc counter inactive | S16 viab conf inactive | PMP22 txn cnf inconclusive
Cc1ccc(C(=O)c2oc3ccccc3c2NC(=O)c2nc(S(C)(=O)=O)ncc2Cl)cc1F	S16 viability inconclusive, PMP22 txn prim 7.6µM | NLuc sat counter inactive | NLuc Km ctr inactive | FLuc counter inactive | S16 viab conf 22µM | PMP22 txn cnf 13µM
